CDK5 inh: inhibitors of human CDK5/p35 kinase, primary screen, biochemical, single concentration; Cyclin-dependent kinase 5 (Homo sapiens) + Cyclin-dependent kinase 5 activator 1 (Homo …; 330,000 tested, 0.01% active; inhibition, % at 10 µM; AID 488839, 2010; Recombinant CDK5/p35, ADP-Glo luminescence, 60 min;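 active = highest replicate inhibition of at least 50% and at least 75% of replicates reaching 50%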
NSD2 HMT inh: NSD2 histone methyltransferase inhibitors, primary screen, biochemical, AlphaScreen, single concentration, set 2; AID 743445, 2014; 310,000 tested, 0.54% active; inhibition, % at 12.5 µM; Histone-lysine N-methyltransferase NSD2 (Homo sapiens), O96028; NSD2 peptide methylation, 120 min; in the data active = inhibition above about 50%
Casp6 inh: human caspase-6 inhibitors, primary screen, biochemical, VEID-R110 fluorescence, single point, set 2; P55212; purified caspase-6, Z-VEID-R110 cleavage fluorescence; inhibition, % at 12.5 µM; 350,000 tested, 0.53% active; AID 686996, 2013;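 active = mean inhibition across replicates at least about 35%, with every replicate also reaching that limit, limit read from the data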
Target sequence (P55212 24-179 limits assumed): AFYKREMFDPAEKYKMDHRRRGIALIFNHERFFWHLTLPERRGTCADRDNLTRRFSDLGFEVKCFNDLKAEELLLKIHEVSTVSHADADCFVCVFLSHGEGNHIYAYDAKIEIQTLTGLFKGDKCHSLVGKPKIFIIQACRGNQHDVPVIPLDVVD
Target sequence (P55212 194-293 limits assumed): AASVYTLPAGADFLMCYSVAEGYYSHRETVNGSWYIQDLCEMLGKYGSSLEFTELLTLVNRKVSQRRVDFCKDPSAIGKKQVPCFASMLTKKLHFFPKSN
N-glyco inh: increase of ERlucT glycosylation luciferase signal, primary screen, N-linked glycosylation inhibitor project, D54 ERlucT cells, luminescence, set 2; D54 ERlucT glycosylation luciferase reporter, 24 h; percent of 100 nM tunicamycin response; reporter increase, % at 12.5 µM; 360,000 tested, 0.23% active; AID 588692, 2011;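 active = mean luciferase reporter signal, scaled so untreated is 0 and the glycosylation-blocking control 100, at or above a set limit in every replicate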;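 also: luciferase carries N-glycosylation sites so blocking glycosylation raises the light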
ALR inh: inhibitors of human ALR sulfhydryl oxidase, primary screen, biochemical, H2O2 detection, HRP-luminol luminescence, single point; FAD-linked sulfhydryl oxidase ALR (Homo sapiens), P55789; purified ALR, DTT oxidation; inhibition, % (no concentration beside the values); 290,000 tested, 3.8% active; AID 485317, 2010;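 active = mean replicate inhibition above about 79%, with every replicate also reaching it, limit read from the data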
Target sequence (P55789 whole entry, looked up): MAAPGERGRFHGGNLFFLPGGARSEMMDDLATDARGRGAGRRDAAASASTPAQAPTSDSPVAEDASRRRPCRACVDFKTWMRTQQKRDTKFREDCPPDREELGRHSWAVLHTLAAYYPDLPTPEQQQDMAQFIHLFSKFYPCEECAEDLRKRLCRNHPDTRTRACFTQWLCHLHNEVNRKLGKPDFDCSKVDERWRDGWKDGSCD
SUMO Mot1 rescue: yeast Mot1-301 growth rescue at high temperature, primary screen, SUMOylation pathway inhibitor project, S. cerevisiae, ATP luminescence, 38.5C | AID 2716, 2010 | growth rescue, % at 18.8 µM | 320,000 tested, 1% active | S. cerevisiae Mot1-301 growth rescue; percent above DMSO median, 100 means doubled;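 active = every valid replicate shows activation above 250% relative to neutral control wells; inactive = the rest, any valid replicate at or below 250%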
Large screens that a line does not name were inactive. Shown are actives, neighbours in structure and some others; about 3.9% of the full set was active somewhere.

Cc1ccc(N2C(=O)CSC2c2cccnc2)cc1F (stereo unspecified)	ALR inh 100 (no result: Casp6 inh)
COc1cc(/C=N/n2c(=S)[nH]nc(C)c2=O)cc([N+](=O)[O-])c1O	none
CC(=O)N1[C@H](C(=O)NCc2ccccc2)[C@@H](CO)[C@@H]2Cn3c(cccc3=O)[C@@H]21	none (no result: CDK5 inh, NSD2 HMT inh, N-glyco inh, ALR inh, SUMO Mot1 rescue)
COc1cc(N)c2ncccc2c1Cl	Casp6 inh 56 (no result: ALR inh, SUMO Mot1 rescue)
COc1ccc(/C=N/N=C2/NC(=O)C(CC(=O)O)S2)cc1OCc1ccc(Cl)cc1Cl (stereo unspecified)	none
Cc1cccc(-n2c(C)nc3cc(C(=O)NCCN4CCOCC4)ccc32)c1	Casp6 inh 89 (no result: CDK5 inh, ALR inh, SUMO Mot1 rescue)
Cc1c(C)c2c(OCC(=O)N3CCC(C(N)=O)CC3)cc3c(c2oc1=O)CCC(C)(C)O3	SUMO Mot1 rescue 610 (no result: NSD2 HMT inh)
COc1ccc(NS(=O)(=O)c2ccc(Oc3cccc(C(=O)O)c3)cc2)cc1	none
S=c1nc(-c2cccc(Br)c2)[nH][nH]1	ALR inh 99
COc1ccccc1OCc1ccc(C(=O)NN)o1	ALR inh 90
OC(COc1ccc(Cl)cc1)CN1CCN(c2cccc(Cl)c2)CC1 (stereo unspecified)	none
Fc1ccc(-c2ncc3ccccn23)cc1	none (no result: ALR inh)
O=C(NC1CC2CCC(C1)N2Cc1ccccc1)c1ccccc1Br (stereo unspecified)	Casp6 inh 39
Cc1nnc(SCC(=O)Nc2ccccc2)[nH]c1=O	none (no result: Casp6 inh)
Cc1cc(NC(=O)CSc2nc3ccccc3s2)no1	none (no result: Casp6 inh)
CC(=O)Nc1ccc(OCC(O)CN2CCN(c3cccc(Cl)c3)CC2)cc1 (stereo unspecified)	ALR inh 99 (no result: Casp6 inh)
CC(C)CN(CC(C)C)S(=O)(=O)N1CCC(C(=O)N2CCc3ccccc3C2)CC1	none (no result: Casp6 inh)
O=C(c1cc(Cl)ccc1F)N1CCCC(Nc2ccc3c(c2)OCCO3)C1 (stereo unspecified)	ALR inh 97
O=C(CSc1nc2ccccc2s1)Nn1cnnc1	ALR inh 99 (no result: Casp6 inh)
O=C(NCCSCc1ccco1)Nc1cc(Cl)cc(Cl)c1	ALR inh 89.3
Cc1nc(N2CCN(C)CC2)c2cc(-c3ccccc3)sc2n1	ALR inh 96.5
COc1cc(/C=N/N=C2/C(=O)Nc3ccccc32)ccc1O	ALR inh 99 (no result: Casp6 inh)
CCOC(=O)CN1C(=O)S/C(=C\c2ccc(-c3cccc(C(=O)O)c3C)o2)C1=O	none (no result: CDK5 inh)
COCCNC(=O)C[C@H]1C[C@H]2c3cc(NC(=O)c4cccnc4)ccc3O[C@H]2[C@H](CO)O1	none (no result: CDK5 inh, NSD2 HMT inh, N-glyco inh, ALR inh, SUMO Mot1 rescue)
Cc1ccnc(NC(c2ccccc2)c2ccc3cccnc3c2O)c1 (stereo unspecified)	none (no result: ALR inh, SUMO Mot1 rescue)
COc1cc(/C=N/N=C2/NC(=O)C(Cc3ccc(F)cc3)S2)ccc1O (stereo unspecified)	none
O=C(O)c1ccc(NC2=C/C(=N/S(=O)(=O)c3ccccc3)c3ccccc3C2=O)cc1	Casp6 inh 99 (no result: NSD2 HMT inh, ALR inh, SUMO Mot1 rescue)
Cc1ccc(S(=O)(=O)Nc2ccc3c(c2)C(=O)N([C@@H](C)CO)C[C@@H](C)[C@H](CN(C)S(=O)(=O)c2cn(C)cn2)O3)cc1	none (no result: CDK5 inh, NSD2 HMT inh, N-glyco inh, ALR inh, SUMO Mot1 rescue)
Cc1ccc(S(=O)(=O)Nc2ccc(O)c3ncccc23)cc1	ALR inh 88 (no result: NSD2 HMT inh)
C=CCOc1ccc(C(c2c(O)nc(SC)[nH]c2=O)c2c(O)nc(SC)[nH]c2=O)cc1	ALR inh 90
COc1ccc2cnnc(SCC(=O)Nc3ccc(C(C)=O)cc3)c2c1OC	none
CC(C)NC(=O)N(C)C[C@H]1Oc2ccc(NC(=O)CCCCCC(=O)Nc3ccccc3N)cc2CC(=O)N([C@H](C)CO)C[C@H]1C	none (no result: CDK5 inh, NSD2 HMT inh, N-glyco inh, ALR inh, SUMO Mot1 rescue)
O=C(N/N=C/c1ccc(O)cc1)c1cc(C2CC2)[nH]n1	ALR inh 99.2
COc1ccc(S(=O)(=O)Nc2ccc3c(c2)CC(=O)N([C@@H](C)CO)C[C@H](C)[C@@H](CN(C)C(=O)NC(C)C)O3)cc1	none (no result: CDK5 inh, NSD2 HMT inh, N-glyco inh, ALR inh, SUMO Mot1 rescue)
CCN(CC)CCn1c2c(c(SCC(=O)Nc3cccc4ccccc34)nc1=O)CCC2	ALR inh 97
O=C(COC(=O)c1c[nH]c(=O)[nH]c1=O)Nc1ccccc1Br	SUMO Mot1 rescue 808 (no result: ALR inh)
COc1ccc(C2N(C(C)=O)CCN2S(=O)(=O)c2ccc(C)cc2)cc1 (stereo unspecified)	none
C[C@H]1CN([C@@H](C)CO)C(=O)c2cc(-c3ccccc3)cnc2O[C@@H]1CN(C)C(=O)c1ccccn1	none (no result: CDK5 inh, NSD2 HMT inh, N-glyco inh, ALR inh, SUMO Mot1 rescue)
CC(=O)N(C)C[C@@H]1Oc2ncc(C#Cc3ccccc3)cc2C(=O)N([C@H](C)CO)C[C@H]1C	none (no result: CDK5 inh, NSD2 HMT inh, N-glyco inh, ALR inh, SUMO Mot1 rescue)
CCN(CC)CCNC(=O)CS(=O)Cc1nc(-c2ccc(C)cc2)oc1C (stereo unspecified)	ALR inh 99 (no result: Casp6 inh)
CC1(C)CNc2cc(N)ccc2S1	ALR inh 83.6 (no result: NSD2 HMT inh)
CCN(CC)CCNC(=O)CS(=O)Cc1nc(-c2ccc(Cl)cc2)oc1C (stereo unspecified)	ALR inh 99 (no result: Casp6 inh)
C[C@@H]1CN([C@@H](C)CO)C(=O)c2cc(NS(=O)(=O)c3ccc(Cl)cc3)ccc2O[C@@H](C)CCCCO[C@H]1CN(C)CC1CC1	none (no result: CDK5 inh, NSD2 HMT inh, N-glyco inh, ALR inh, SUMO Mot1 rescue)
COCCNS(=O)(=O)c1cc(-c2nn(C)c(=O)c3ccccc23)ccc1C	none (no result: Casp6 inh)
C[C@H]1CN([C@@H](C)CO)C(=O)c2cc(NC(=O)CCN3CCOCC3)ccc2O[C@@H]1CN(C)Cc1ccc(C(=O)O)cc1	none (no result: CDK5 inh, NSD2 HMT inh, N-glyco inh, ALR inh, SUMO Mot1 rescue)
Cc1cc(C(=O)N/N=C/c2ccco2)c2ccccc2n1	none

Assay outcomes (PubChem)
